Source: PubChem BioAssay
TDP1 cell CPT = DT40-hTDP1 cell growth loss with CPT; 12% of 420,000 active; Potency, µM (highest dose often 46.2 µM), for the others: top-dose activity change, negative = growth inhibition, hits mostly inhibitors; AID 686979; chicken DT40 Tdp1-/-;hTDP1 cells + 20 nM CPT, ATP luminescence, 48 h; note: nearly all actives have a fitted effect of over 55% in size
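Cell growth measured by CellTiter-Glo luminescence after a minimum 48 h, 37 C compound exposure with 20 nM CPT in Tdp1-knockout DT40 cells stably expressing hTDP1, seeded 400/well; qHTS titration format.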
KB-V1 cytotox = kills drug-selected multidrug resistant KB-V1 cells. KB-V1 MDR cells viability, CellTiter-Glo, 72 h. 3.4% of 400,000 active. Potency, µM (highest dose often 46.1 µM), actives largely listed as cytotoxic; note: nearly all actives have a fitted effect of over 60% in size
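Cells of the MDR subline KB-V1 are plated, dosed with compound at multiple concentrations, and incubated 72 h at 37 degrees C; CellTiter-Glo is then added and luminescence read after 10 min.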
DT40 TDP1 no CPT = qHTS for Inhibitors of human tyrosyl-DNA phosphodiesterase 1 (TDP1): qHTS in cells in absence of CPT | DT40 Tdp1-/- hTDP1 cells, no CPT, ATP luminescence, 48 h | Potency, µM (titrated, usually from 46.2 µM), inactives show at the top dose activity change, negative = growth inhibition, hits mostly inhibitors | 15% of 420,000 active | AID 686978, 2013; note: nearly all actives have a fitted effect of over 55% in size
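Readout: luminescence from CellTiter-Glo after 30 min in the dark at RT. Cells: DT40 Tdp1-/- with stable hTDP1, 400/well. Exposure: compounds alone, ≥48 hr, 37 °C.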
HT1080 IDH1KD tx = toxicity to HT-1080 IDH1 knockdown cells (counter line). HT-1080 IDH1 knockdown viability, ATP luminescence, 48 h. Potency, µM (highest dose often 46.1 µM), inactives show at the top dose activity, negative = toxicity, hits mostly cytotoxic. 2% of 360,000 active;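 note: 0% = DMSO wells and -100% = cell-free medium wells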
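Knockdown cells (IDH1KD HT-1080) received compounds 2 h after plating at 750 cells/well and were kept 48 h at 37 °C in 5% FBS RPMI. A CellTiter-Glo luminescence read gave % activity for curve fitting.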
KB-3-1 cytotox = kills parental KB-3-1 adenocarcinoma cells; Potency, µM (doses to about 46.1 µM), most hits filed as cytotoxic; KB-3-1 viability, CellTiter-Glo ATP luminescence, 72 h; 1.4% of 400,000 active; note: nearly all actives have a fitted effect of over 60% in size
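Parental KB-3-1 viability, qHTS format: 72 h compound exposure, 37 °C; CellTiter-Glo; media-only wells and DMSO plates as controls; concentration-effect fits on corrected data.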
HT1080NT lethal = kills 2HG-producing HT-1080-NT fibrosarcoma cells; HT-1080-NT fibrosarcoma viability, CellTiter-Glo ATP luminescence, 48 h; Potency, µM (highest dose often 46.1 µM), inactives show top-dose activity, negative = less viability, most hits filed as cytotoxic; 1.6% of 360,000 active; AID 686970;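 note: NT is the 2HG producing partner of a matched IDH1 knockdown line; 0% = DMSO-treated cells and -100% = media-only wells without cells; nearly all actives have a fitted effect of over 55% in size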
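Luminescent CellTiter-Glo readout after 48 hours of compound exposure at 37 degrees C defined viability of HT-1080-NT cells. Activity was normalized to DMSO wells and cell-free media wells; concentration-response curves were fitted and assigned curve classes.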
Active calls of the source: *; i = inactive; ? = inconclusive; · = no result shown; [ ] = dose if it differs, or a comment. Only some compounds are listed: those with a hit (about 19% of all), similar ones and a draw of the others. Calls come from the whole dose curve; as a rule, active = well fitted curve in the direction sought with a large enough effect; inconclusive = small, poorly fitted or top-dose-only effect, or another doubt; inactive = no such curve, though single readings can be large; an effect the other way counts as inactive or inconclusive. Unless noted, % is set by controls: 0 for no effect and ±100 for the full control effect; potency is the fitted concentration of half-maximal effect.

SMILES | TDP1 cell CPT | KB-V1 cytotox | DT40 TDP1 no CPT | HT1080 IDH1KD tx | KB-3-1 cytotox | HT1080NT lethal
CCN(c1ccccc1)S(=O)(=O)c1ccc(C(=O)N2CCN(c3ccccc3)CC2)cc1 | ? | i | 20.6µM* | -13.7% | i | -2.4%
Cc1cccc(/C=C2\CCC(C3CCCC3)C2=O)c1 (stereo unspecified) | 2.0% | i | -9.7% | -11.4% | i | -3.4%
CC(C)CC1Nc2ncnc(N3CCN(c4ccccn4)CC3)c2N(Cc2ccccc2)C1=O (stereo unspecified) | ? | ? | ? | 4.7% | i | 3.0%
COc1ccc(-c2sc3ccccc3c2-c2cc(OC)ccc2C=O)cc1 | ? | i | 20.6µM* | ? | ? | ?
CCCc1nc2c(ccc3ccccc32)cc1CC | -20.7% | i | ? | 21.6% | i | 4.0%
Cc1ccc2onc(CC(=O)N3CCN(c4cccc(C)c4C)CC3)c2c1 | ? | i | ? | · | i | ·
CC(C)C[C@H]1CN=C(Nc2ccccc2)N1CCC1CCCC1 | ? | i | 23.1µM* | -0.8% | i | 3.2%
CC(=O)NC1=C(C#N)CCC1 | 8.0% | i | -16.2% | · | ? | ·
CCOC(=O)C1CCN(Cc2nc3ccc(Cl)cc3n2CCO)CC1 | 20.6µM* | i | ? | 4.4% | i | 9.0%
COc1ccc(C2CC(=O)c3cc(-c4nc(-c5cccc(Cl)c5)cs4)c(=O)[nH]c3C2)cc1 (stereo unspecified) | 3.3% | i | 0.3% | · | i | ·
Cc1ccc(NC(=O)c2ccccc2)cc1C | -0.3% | i | -11.3% | 16.5% | i | 4.9%
CCN(CC(=O)NCc1ccc(Cl)cc1)C(=O)c1ccc(C#N)cc1 | 20.6µM* | i | ? | 2.4% | i | -0.4%
CC(=O)Nc1ccc(NC(=O)c2cc(CN3CCCC3)on2)cc1 | -0.7% | i | -18.0% | · | i | ·
C(=Cc1c[nH]c2ccccc12)c1ccc2ccccc2n1 | ? | i | ? | 23.1µM* | i | 16.4µM*
N#Cc1ccccc1NC(=O)C(=O)NCC(c1ccc2c(c1)OCO2)N1CCN(c2ccccc2)CC1 (stereo unspecified) | ? | i | 8.2µM* | · | i | ·
CC(C)Oc1cccc(C(=O)C2CCCN(Cc3cnn(C(C)C)c3)C2)c1 (stereo unspecified) | ? | i | ? | ? | i | -19.8%
Cc1nc(SCC(=O)NCC2CCCO2)c2cc(-c3ccccc3)sc2n1 (stereo unspecified) | ? | ? | ? | -27.0% | ? | ?
Cc1ccc(-c2csc(NC(=O)C3CSC4(C)CCC(=O)N34)n2)cc1 (stereo unspecified) | -7.7% | ? | -22.3% | 4.3% | i | 6.2%
Cc1ccc(N(Cc2ccccc2)C(=O)c2ccc(F)c(S(=O)(=O)N3CCOCC3)c2)cc1 | ? | 3.66µM* | 23.1µM* | -3.7% | ? | 0.9%
COc1cc(NC(=O)Cn2c(=O)n(-c3ccccc3)c(=O)c3c4c(sc32)CCCC4)cc(OC)c1 | -5.6% | ? | -27.8% | · | i | ·
COc1ccc(C)cc1NC(=O)CCS(=O)(=O)c1cc2c3c(c1)CCN3C(=O)CC2 | ? | i | -27.4% | · | i | ·
CCOc1ccc(-c2cnc3cccnn23)cc1 | -29.7% | i | -21.4% | 24.8% | i | ?
CCOC(=O)N1CCN(c2c(N3CCc4ccccc4C3)c(=O)c2=O)CC1 | ? | i | -20.2% | -1.0% | i | 21.5%
Cc1nn(-c2ccccc2)c(C)c1/C=N/NC(=O)c1cccs1 | 9.2µM* | 20.6µM* | 14.6µM* | -6.8% | ? | -16.9%
CC1CCN(S(=O)(=O)c2ccc(NC(=O)C3CSC4(C)CCC(=O)N34)cc2)CC1 (stereo unspecified) | ? | i | 10.3µM* | -4.8% | i | 7.7%
SMILES | TDP1 cell CPT | KB-V1 cytotox | DT40 TDP1 no CPT | HT1080 IDH1KD tx | KB-3-1 cytotox | HT1080NT lethal
Cc1cc2c(cc1C)NC(CC(=O)Nc1ccccc1SC(F)(F)F)C(=O)N2 (stereo unspecified) | ? | i | 16.4µM* | · | i | ·
CNC[C@H]1Oc2cc(Br)ccc2S(=O)(=O)N([C@H](C)CO)C[C@H]1C | -11.2% | i | -6.8% | -3.1% | i | -3.0%
Cc1ccc(OCC(=O)Nc2nc(-c3ccccn3)cs2)c(C)c1 | ? | ? | ? | -24.0% | i | -13.9%
Cc1cc(C)c(C2=Nn3c(C)nnc3SC2C)cc1C (stereo unspecified) | 18.4µM* | i | 11.6µM* | -22.3% | ? | ?
CS(=O)(=O)c1ccc(Nc2nc(C(N)Cc3ccc(F)cc3)cs2)cc1 (stereo unspecified) | 16.4µM* | i | 20.6µM* | -28.5% | i | -29.9%
CCOc1ccc(CN(C)Cc2cc(=O)oc3c(C)c(C)ccc23)cc1OC | 10.3µM* | i | 8.2µM* | ? | ? | ?
CN(Cc1ccccc1)S(=O)(=O)c1ccc(Cl)c(C(=O)N2CCC(C(N)=O)CC2)c1 | 23.1µM* | i | 10.3µM* | 1.6% | i | -0.5%
Fc1cccc(Cc2c(-c3ccccc3)nc3c(Cl)cc(C(F)(F)F)cn23)c1 | ? | i | ? | 15.0% | i | -0.8%
C=CCOc1ccccc1CN1CCC(CO)(CCOc2ccccc2)CC1 | ? | i | 18.4µM* | ? | i | -0.8%
O=C(CCNS(=O)(=O)c1ccc(Br)cc1)NCc1ccc(Cl)cc1 | ? | i | 0.5% | -7.2% | i | -13.3%
O=C(O)/C=C/C(=O)N(Cc1ccccc1)Cc1ccco1 | 16.6% | i | 18.5% | 1.5% | i | 5.1%
O=C(/C=C/c1cccc(Cl)c1)c1ccc([N+](=O)[O-])o1 | 0.581µM* | i | 0.581µM* | ? | ? | ?
COc1ccc2c(c1)CC(NC(=O)Nc1ccc(Br)c(C)c1)CO2 (stereo unspecified) | -16.5% | i | -13.3% | · | i | ·
